Consider 24 sequences from the OligoGym collection.
Note: reference of the scale not given here.

The first assay concerns the target PLXNA3. Put plainly: pooled miR-30 sensor sort-seq; sequence = guide strand. To be noted: shRNA.
Consider TTGTTGATGTTGTCCACGGGGG, for which the sensor-assay potency score (higher = more potent) was -0.257. The same measure, in the same setting: to TACAAGGACAGCGTGTCTGAGG belongs -0.523; to TTGTAGTCGATCTGCTGACGGA, -0.986. TAGTAGGTAAAGGAGGAGCGGT came in with a sensor-assay potency score (higher = more potent) of -1.08. On the same count and under the same terms, to TGTCTTGTAGTCGATCTGCTGA belongs -0.0226. On to ATCTCGGAGACCATCTTGCTGC, for which the sensor-assay potency score (higher = more potent) was -1.06. The same measure, in the same setting: under ATGTCGAACACGAACTGCGGGT stands -1.37. The sequence TAGATCTCGGAGACCATCTTGC registered a sensor-assay potency score (higher = more potent) of -0.165. On to TAGTCTATGAGCAGCAGCTTGT, for which the sensor-assay potency score (higher = more potent) is -0.951. Sequence TAGAACTCTGAGTCTCCCGCGC gave a sensor-assay potency score (higher = more potent) of -0.24.

As to TTGTGTGTCCGAGACAGTGAGC, the sensor-assay potency score (higher = more potent) is -0.941. TCACACTCGATCTTGGTGGTGA: the sensor-assay potency score (higher = more potent) was found to be 0.265.

Another assay has as its target PM20D1. Described as above. Conditions: shRNA.
The sequence TTGGACTGTCTGTCCAGGGTGA had a sensor-assay potency score (higher = more potent) of 0.135. On the same count and under the same terms, under TTGAATATGGTGAGTGCCGTGG stands -0.197; under AATACAGTCACCACTGTCCCGC, -0.75. Still for that read-out and setting: under TTGTCGTCCAGTGTGCCCCGAC stands -0.594; under ATGACATTGAACTTGACCCCTG, -0.759.

Regarding TTTATGAATGTATTTTCCGAAC, the sensor-assay potency score (higher = more potent) is -1.32. Turning to TTGGATAGTGAACAGGTGGCTA, the sensor-assay potency score (higher = more potent) was -0.715. TGACATTGAACTTGACCCCTGC: the sensor-assay potency score (higher = more potent) stood at 0.0724.

As for TTTCTCGTTGACTCCATGGATG, the sensor-assay potency score (higher = more potent) is -0.946. Still for that read-out and setting: under TTTCTCTCCATAAACCTGCTTA stands 0.0874; under TTGGACTGAGATTTTCTCGTTG, 0.297. On the same count and under the same terms, under TACATTTGTTAAGTCAAGCCTG stands 0.298.
